The panel holds about 83,000 compounds, 20% with a hit somewhere; the sample as a whole holds those more often.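 Compound tested at a single concentration for 48 hours in 96-well plates; a percent growth value below 10 was scored as active.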 A number with no mark means an inactive call. Active and inactive are the calls of the source.
These molecules were tested on MDA-MB-468 breast (assay: NCI-60 one-dose screen, 48 h (100 = growth as untreated, 0 = no growth, -100 = all killed)). Details: 10 µM unless noted.

Row | Compound | growth
1 | CN1CCc2c(c3ccccc3c3ccccc23)C1 | 30.7%
2 | CCNC(=O)OCCc1c2ccccc2nc2ccccc12 | 108%
3 | COc1ccc(S(=O)(=O)NCCCNc2nccc(-n3ccc4cccnc43)n2)cc1 | 76.2%
4 | CC[C@]1(O)CC2CN(CCc3c([nH]c4ccccc34)C(C(=O)OC)(c3cc4c(cc3OC)N(C=O)[C@H]3[C@@](O)(C(=O)OC)[C@H](OC(C)=O)[C@]5(CC)[C@@H]6C[C@@H]6CN6CC[C@]43[C@@H]65)C2)C1 (stereo not given in full) | 22.9%
5 | CC/C(=C(/c1ccc(Cl)cc1)c1ccc(OCCN2CCCC2)cc1)c1ccccc1 | 46.9%
6 | COc1ccc(-c2nc3ccc(-c4nc5ccc(N6CCN(C)CC6)cc5[nH]4)cc3[nH]2)cc1OC | -30.1% (active)
7 | O=C1OC(Oc2ccccc2)(c2ccccc2)c2ccccc21 (stereo not given) | 112%
8 | C#Cc1nc(C2=C(C)C(=N\O)/C(=N/O)C2)cs1 | 82.6%
9 | COCCOC1=C(Cl)C(=O)c2ccccc2C1=O | -5.01% (active)
10 | N#Cc1cccc(-c2c(-c3ccc4ccccc4c3)oc3ccccc3c2=O)c1 | 3.16% (active)
11 | C=C(CC(=O)OC)C(C)=O | 102%
12 | CS(=O)(=O)c1ccc(-c2nc3ccccn3c2/C=N/Nc2nc(-c3ccc(Cl)cc3)cs2)cc1 | 94.2%
13 | CN1CCN(Cc2ccc(NC(=O)c3cncc(C#Cc4cnc5ccc(Cl)nn45)c3)cc2C(F)(F)F)CC1 | -20.1% (active)
14 | Cn1ccnc1C(=O)/C=C/c1ccc(NC(=O)Nc2ccc(Cl)cc2)cc1 | 43.9%
15 | CCOC(=O)c1cnn2c3ccccc3n(S(=O)(=O)c3ccc(OC)cc3)c12 | -12.1% (active)
16 | COc1cccc(C2=NN3C(C2)c2ccccc2OC3c2ccc(/C=C3\SC(=O)NC3=O)cc2)c1 (stereo not given) | 102%
17 | COc1ccc(OC)c(NC(=O)/C(C#N)=C/c2ccco2)c1 | 85.2%
18 | COc1ccc2nc(-c3cc(-c4cc(OC)c(OC)c(OC)c4)n[nH]3)[nH]c2c1 | -8.59% (active)
19 | CCCCC(O)Cn1ncc(C(=O)OCC)c1NC(=O)NCc1ccccc1C(F)(F)F (stereo not given) | 98.7%
20 | O=P(O)(O)OCC(O)CO (stereo not given) | 100%

Row | Compound | growth
21 | Nc1ncnc(Nc2ccc(C(F)(F)F)cc2)n1 | 108%
22 | NC(N)=Nc1ccc(Oc2cccc(Nc3ccc(Cl)c(C(F)(F)F)c3)c2)cn1 | -84.4% (active)
23 | CC1=CSC2=NC(c3ccc(Cl)c(Cl)c3)=CC(c3ccc(Cl)cc3)N12 (stereo not given) | -61.3% (active)
24 | O=C(c1ccccc1)C(Br)C(Br)c1cccc([N+](=O)[O-])c1 (stereo not given) | -66.4% (active)
25 | Oc1ccc(Cl)cc1-c1cc(-c2ccccc2Cl)[nH]n1 | 3.92% (active)
26 | Cc1c(O)c(=O)ccn1-c1nc2ccccc2s1 | 103%
27 | Nc1nc(Nc2ccccc2)n[nH]1 | 120%
28 | O=C(Nc1ccc(Cl)c(C(F)(F)F)c1)Nc1ccc2c(ccn2C(=O)c2cccc(F)c2)c1 | 9.28% (active)
29 | O=C(CC(O)c1ccccc1)Nc1ccccn1 (stereo not given) | 119%
30 | NC(=O)c1ccc2c(c1)OCO2 | 88.9%
31 | O=C(c1cccc(Br)c1)N1CCN(c2ccnc3cc(Cl)ccc23)CC1 | 66%
32 | Nc1cc(-c2c[nH]c3ccc(F)cc23)nc2cc(-c3c[nH]c4ccc(F)cc34)nn12 | 115%
33 | N#CC1=C(N)Oc2c(ccc3ccccc23)C1c1cc(=O)oc2ccc(Cl)cc12 (stereo not given) | 62%
34 | COc1cc(CCn2nnc3c(Nc4ccc(N5CCOCC5)cc4)ncnc32)cc(OC)c1 | 80.6%
35 | Cc1ccc(-c2nc([P+](c3ccccc3)(c3ccccc3)c3ccccc3)c(S(=O)(=O)c3ccc(C)cc3)o2)cc1 | -21.5% (active)
36 | O=C(Cc1ccccc1)Nc1nc(O)c(/C=C2\C(=O)C=Cc3ccccc32)s1 | 95.9%
37 | COc1cc(CSc2nc3ccc(C)cc3c(=O)n2Cc2ccccc2)cc(OC)c1OC | -25.1% (active)
38 | O=C(/C=C/C12c3ccccc3C(c3ccccc31)C1C(=O)NC(=O)C12)c1ccc(Cl)cc1Cl (stereo not given) | 23.8%
39 | OC(COCc1ccccc1)COCc1ccccc1 | 108%
40 | COc1cc(CNC(=O)c2ccsc2Nc2ccnc(C(F)(F)F)c2)ccc1O | 95.6%
